Source: PubChem
HT1080 IDH1KD tx – kills HT-1080 cells with IDH1 knockdown | HT-1080 IDH1 knockdown viability, ATP luminescence, 48 h | Potency, µM (titrated, usually from 46.1 µM), inactives show at the highest dose activity, negative = toxicity, usual class: cytotoxic | 2% of 360,000 active | AID 686971;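 note: potency is the fitted concentration of half-maximal effect; 0% = DMSO wells and -100% = cell-free medium wells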
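% activity derives from luminescence (CellTiter-Glo), normalised to DMSO and no-cell wells. HT-1080-IDH1KD cells, 750/well, had 48 h compound exposure at 37 °C.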
HT1080-NT tox – kills 2HG-producing HT-1080-NT fibrosarcoma cells; 1.6% of 360,000 active; Potency, µM (titrated, usually from 46.1 µM), without a hit: top-dose activity, negative = less viability, usual class: cytotoxic; HT-1080-NT fibrosarcoma viability, CellTiter-Glo ATP luminescence, 48 h;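 note: NT is the 2HG producing partner of a matched IDH1 knockdown line; potency is the fitted concentration of half-maximal effect; 0% = DMSO-treated cells and -100% = media-only wells without cells; nearly all actives have a fitted effect of over 55% in size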
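Compounds were tested in concentration-response format on HT-1080-NT cells for 48 hours at 37 degrees C. Cell viability came from CellTiter-Glo luminescence; curves were classified by r2, response magnitude and activity.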
IL-1B inflam inh – inhibitors of inflammasome signaling (IL-1 beta secretion). AID 743279. THP-1 LPS/ATP IL-1B secretion, AlphaLISA, 16 h; active compounds read low. 4.7% of 360,000 active. activity change, % at 57.5 µM; in the data active = activity change below about -50%; inconclusive = mostly about -30% to -49%
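THP-1 cells pretreated 1 hr with compounds (up to 57.5 uM final), then stimulated with LPS (250 ng/mL final) plus ATP (1.25 mM final); secreted IL-1B measured by AlphaLISA after 16 hr, decreased signal indicating inhibition.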
DT40 TDP1 CPT – growth inhibition of DT40 Tdp1-/-;hTDP1 cells with camptothecin (screen for TDP1 inhibitors) | Potency, µM (doses to about 46.2 µM), inactives show top-dose activity change, negative = growth inhibition, usual class: inhibitors | 12% of 420,000 active | chicken DT40 Tdp1-/-;hTDP1 cells + 20 nM CPT, ATP luminescence, 48 h; note: potency is the fitted concentration of half-maximal effect; nearly all actives have a fitted effect of over 55% in size
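Chicken DT40 Tdp1-/- cells stably complemented with human TDP1 were seeded at 400 cells/well in medium containing 20 nM camptothecin, exposed to pin-transferred compounds, and grown at 37 °C for at least 48 hr. Viability was read as ATP luminescence.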
TDP1 cell noCPT – qHTS for Inhibitors of human tyrosyl-DNA phosphodiesterase 1 (TDP1): qHTS in cells in absence of CPT; DT40 Tdp1-/- hTDP1 cells, no CPT, ATP luminescence, 48 h; Potency, µM (doses to about 46.2 µM), for the others: top-dose activity change, negative = growth inhibition, hits mostly inhibitors; 15% of 420,000 active; AID 686978, 2013; note: potency is the fitted concentration of half-maximal effect; nearly all actives have a fitted effect of over 55% in size
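Seeded 400 DT40-hTDP1 cells/well (vehicle DMSO, no 20 nM CPT); pinned compounds; ≥48 hr at 37 °C; CellTiter-Glo luminescence as viability measure.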
Active calls of the source: *; ? = inconclusive; · = no result shown; ! = a repeat was not active. Rows were chosen to be rich in hits. Some 19% of all compounds tested hit in one or more screens of this group. Unless noted, calls come from the whole dose curve; as a rule, active = well fitted curve in the direction sought with a large enough effect; inconclusive = small, poorly fitted or top-dose-only effect, or another doubt; inactive = no such curve, though single readings can be large; an effect the other way counts as inactive or inconclusive. Unless noted, % is set by controls: 0 for no effect and ±100 for the full control effect.

SMILES | HT1080 IDH1KD tx | HT1080-NT tox | IL-1B inflam inh | DT40 TDP1 CPT | TDP1 cell noCPT
COc1ccc(/C=C2\SC(=S)N(CC(=O)Nc3nnc(C)s3)C2=O)cc1 | 3.1% | 26.1% | -12.8 | -0.9% | -0.6%
Cc1ccc(NC(=O)CCC(=O)NNC(=S)Nc2ccc(F)cc2F)cc1C | 0.8% | -22.3% | 32.4 | 3.3% | 22.4%
CC1CCCN(c2c([N+](=O)[O-])c(=O)oc3ccccc23)C1 (centres undefined) | 4.7% | 27.5% | -5.5 | 15.8µM* | ?
CC1=C(C(=O)OCc2ccccc2)C(c2ccc([N+](=O)[O-])cc2)NC(=O)N1C (centres undefined) | -17.5% | -1.5% | -16.9 | -28.3% | -21.8%
CC1(C(=O)NS(=O)(=O)c2ccccc2OC(F)(F)F)CCN1C(=O)c1ccco1 (centres undefined) | 12.8% | 13.8% | 23.7 | -0.4% | -1.1%
COCCNC(=O)C1CCCN(C(=O)c2cccnc2Oc2ccccc2)CC1 (centres undefined) | 6.4% | 27.2% | -8.6 | -2.2% | 4.3%
COc1cc(-c2coc3c(C(=O)Nc4ccc(C(C)C)cc4)cccc23)ccc1O | 20.6µM* | ? | 14.2 | ? | 20.6µM*
Cc1ccc(-c2ccc(=O)n(Cc3c(F)cccc3Cl)n2)cc1 | -8.0% | -12.2% | -28.9 | ? | 18.4µM*
O=C1C(Cc2ccccc2)Nc2ncnc(N3CCN(c4ccccc4)CC3)c2N1Cc1ccc(Cl)cc1 (centres undefined) | -7.6% | -10.4% | -56.4* | ? | 18.4µM*
CC(=O)c1cccc(NC(=O)c2nc(-c3ccccc3)n(-c3ccccc3C)n2)c1 | · | · | · | 25.9µM* | 20.6µM*
CCOc1ccc(CNn2cnnc2)cc1 | 7.7% | 7.2% | -16.2 | 16.4µM* | ?
CC1(C)Oc2ccc(C(=O)NNC(=O)Nc3ccccc3)cc2NC1=O | 0.5% | 0.8% | 14.3 | 5.3% | 0.8%
CC(Sc1nncn1C)C(=O)Nc1ccc2ccccc2c1 (centres undefined) | -0.5% | 13.0% | -16.5 | -3.1% | -9.6%
CCN(CC)CCOC(=O)c1ccc(N/C=C(/C#N)c2nc(-c3ccc4c(c3)OCO4)cs2)cc1 | -12.3% | -17.2% | 32.4 | 3.66µM* | 5.17µM*
COc1ccccc1NC(=O)c1sc(-c2ccc(Cl)cc2)cc1N | · | · | · | ? | 18.4µM*
CC(C)(C)[C@H]1COC(=O)CCCC/C=C\C[C@H](CC(=O)NCCO)C(=O)N1 | 6.1% | 20.7% | 8.6 | -3.8% | 1.6%
CCCN(CC(=O)Nc1ccccc1C)C(=O)c1ccc(N2CCOCC2)c([N+](=O)[O-])c1 | 4.3% | -5.0% | -13.8 | 2.5% | -3.1%
COC(=O)Nc1ccc2c(c1)N(C(=O)CCN(C)C)c1ccccc1CC2 | -0.8% | 12.0% | -56.6* | -9.3% | 5.7%
CC(=O)N1CCC[C@@]2(CCN(Cc3cc(C(F)(F)F)cc(C(F)(F)F)c3)C2)C1 | · | · | · | -14.1% | -27.8%
Cc1ccc(-c2ccc(C(=O)Nc3cccc(F)c3)o2)c2ccccc12 | -5.8% | 0.0% | -5.1 | ? | 20.6µM*
O=C1CCc2cc(S(=O)(=O)N3CCCCC3)cc3c2N1CCC3 | -2.2% | 14.5% | 43.4 | 16.2% | -9.2%
COc1ccccc1-c1cnc(C(O)c2ccc(SC)cc2)[nH]1 (centres undefined) | 14.3% | 16.4% | 32.5 | 29.1µM* | ?
COC(=O)c1cc(S(=O)(=O)NCc2ccccc2OC)cn1C | -6.4% | -7.8% | 16.6 | ? | 8.2µM*
Cc1oc2ccc(O)c(CN3CCCCCC3)c2c1C(=O)Nc1cccc(C(F)(F)F)c1 | · | · | · | 3.66µM* | 5.17µM*
COc1cc(Br)cc(/C=C/c2ccc3cccc(O)c3n2)c1O | ? | ? | -6.2 | 14.6µM* | 9.2µM*
CC(=O)c1cccc(CN2CCC(C(=O)Nc3ccc(-c4cccc(C)c4)cc3)CC2)c1 | 20.6µM* | ? | -61.7* | 10.3µM* | 6.51µM*
c1ccc(-c2ccncc2)nc1 | 11.5% | 6.7% | -2.1 | -7.6% | -0.8%
CCOc1ccccc1CNCCNC(=O)c1nonc1N | 17.2% | 4.4% | -1.6 | ? | 25.9µM*!
